This is a sample that favours compounds with a hit; in the whole collection about 1.6% have one here.
PABP1 MLLE inh – inhibitors of PABP1 MLLE–PAM2 peptide binding, primary screen, biochemical, fluorescence polarization, FITC-PAM2, GST-MLLE; Polyadenylate-binding protein 1 (Homo sapiens), P11940; inhibition, % at 20 µM; 0.36% of 360,000 active; AID 588489, 2011; in the data active = inhibition above about 35%, passing the limit was not always enough;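 also: plate controls were DMSO wells with GST-MLLE for no effect and wells lacking GST-MLLE protein for full effect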
eIF4E-4G inh – eIF4E–eIF4G protein interaction inhibitors, primary screen, biochemical, uHTS, TR-FRET, eIF4GI fragment | Eukaryotic translation initiation factor 4E (Mus musculus) + Eukaryotic translation … | 0.37% of 220,000 active | TR-FRET eIF4E-eIF4GI(517-606) binding, 2 h | inhibition, % at 21.7 µM;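 active = inhibition above about 30%, limit read from the data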;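 also: 0% = full FRET control wells and 100% = background wells lacking eIF4GI fragment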
PERK inh – block of dimerizer-induced PERK translation repression, primary screen, PERK inhibitor project, CHO PERK-DD cells, SEAP luminescence, HTS; Eukaryotic translation initiation factor 2-alpha kinase 3 (Homo sapiens), Q9NZJ5; CHO PERK-DD fusion, SEAP luminescence translation reporter; inhibition, % at 5.6 µM; 0.17% of 220,000 active; AID 1416, 2008;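 active = inhibition above the mean inhibition of all tested compounds plus 3 SD, set separately per screening campaign, cut at about 2.9% in these data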;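 also: PERK kinase domain activated by AP20187 dimerizer at 100 nM; 0% = DMSO with dimerizer and 100% = rapamycin at 8.4 µM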
PABP FP inh – PABP poly(A) RNA binding inhibitors, primary screen, biochemical, fluorescence polarization, uHTS; Polyadenylate-binding protein 1 (Homo sapiens), P11940; inhibition, % at 35 µM; 1% of 290,000 active; AID 2014, 2009;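 also: calls also rest on retests at 20 µM and on dose response follow-up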
eIF4H inh – human eIF4H binding inhibitors, primary screen, translation initiation inhibitor project, biochemical, uHTS, fluorescence polarization. AID 2012, 2009. eIF4H fluorescence polarization binding assay. Eukaryotic translation initiation factor 4H (Homo sapiens), Q15056. inhibition, % at 35 µM. 0.94% of 290,000 active;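 also: calls also rest on retests at 20 µM and on dose response follow-up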
Numbers without * were called inactive; ? = inconclusive; / = no result given; + = active, no number; [ ] = another dose, or the depositor's remark. Unless noted, no rule for the calls is given here.

SMILES	PABP1 MLLE inh	eIF4E-4G inh	PERK inh	PABP FP inh	eIF4H inh
S=c1[nH]nc(COc2ccccc2)n1/N=C/C=C/c1ccccc1	-81.0	5.1	0.4	-14.2	1.5
Nc1ccccc1Oc1ncc(C(F)(F)F)cc1Cl	3.8	1.6	2.9*	-9.3	-3.5
COc1ccc(C(=O)c2sc3nc(-c4ccccc4)ccc3c2N)cc1OC	-53.6	2.4	0.1	5.2	13.0
S=c1[nH]cc2cnccn12	69.5*	/	/	/	/
CN(C)S(=O)(=O)c1ccc2c(c1)C(CC(=O)O)OC2=O (stereo not drawn)	-1.1	-10.7	1.4	2.9	-1.5
CCN1C(=O)/C(=C\c2ccc(-c3ccc([N+](=O)[O-])cc3OC)o2)SC1=Nc1cccc(C(=O)O)c1	15.7	64.3*	-0.1	?	?
COc1ccc(C2=CSC3=NCCN23)cc1Cl	-49.0	/	/	-5.5	-6.6
CCOc1ccc2[nH]c(=O)c(C(c3nnnn3Cc3ccco3)N3CCCC(C)C3)cc2c1 (stereo not drawn)	-13.1	-0.9	-0.2	51.0	30.5*
COc1ccc(C2=CSC3=NCCN23)cc1F	23.9	38.2*[fluorescence artefact?]	-1.6	-11.2	-0.5
CC(C)c1ccc(N2C(=O)CC(Sc3ncccn3)C2=O)cc1 (stereo not drawn)	38.5*	/	/	-3.2	-13.8
Cn1c(=O)cc(C(=O)N/N=C/c2ccc(Cl)cc2)[nH]c1=O	6.0	1.5	2.9*	-1.8	3.2
CC(C)(C)c1nnc(NC(=S)Nc2ccccc2)s1	43.2*	-2.5	-0.1	?	?
Cc1ccc(C(=O)n2c(N)nc3ccccc32)cc1	-7.7	2.1	-0.2	0.8	1.1
Cc1ccc2cccc(Oc3ccc([N+](=O)[O-])cc3[N+](=O)[O-])c2n1	9.7	6.0	0.7	-1.5	6.0
COc1ccc(OCC(=O)N2CC3(C)CC2CC(C)(C)C3)cc1 (stereo not drawn)	2.4	36.2*	-0.9	-7.5	-7.2
CCc1cc(=O)oc2cc(C)c(CN3CCCC3)c(O)c12	-18.7	10.6	0.4	67.4*	76.8*
O=C(CBr)N1CCc2ccccc2C(c2ccccc2)C1 (stereo not drawn)	-125.7	3.2	1.1	8.2	84.0*
CC(=O)Nc1ccc(NC(=O)CC2SC(=O)N(CC(=O)c3ccccc3)C2=O)cc1 (stereo not drawn)	25.2	/	/	9.7	-17.2
CCn1c(SCC(=O)Nc2ccc(C(C)=O)cc2)nc2nc3c(cc2c1=O)CCCC3	-6.6	51.4*	1.1	0.6	-4.3
CC(=O)Oc1c(/C=C(\C#N)C(N)=O)[nH]c2ccccc12	-46.9	4.6	2.9*	-7.4	47.3
CC(=O)Nc1nonc1NC(=O)CSC1=NCCS1	-57.0	-3.1	0.7	4.6	2.8
CCc1ccccc1NCC(=O)Nc1ccccc1C(=O)OC	1.8	0.3	-0.4	119.0	+
Cc1ccc(-n2nnnc2-c2ccccc2)cc1	9.6	-2.3	0.8	3.7	0.8
CCCCCCn1c(=O)c(-c2nc3ccccc3c(=O)[nH]2)c(O)c2ccccc21	/	/	/	-2.8	1.3
COCCN(C(=O)Cc1cccs1)C(C(=O)NCc1ccc(OC)cc1)c1ccc(OC)cc1 (stereo not drawn)	2.7	-0.1	-0.9	8.0	-1.5
SMILES	PABP1 MLLE inh	eIF4E-4G inh	PERK inh	PABP FP inh	eIF4H inh
CC1(C)OC2OC3C(CN)OC(c4ccccc4)OC3C2O1 (stereo not drawn)	11.2	/	/	/	/
Nc1nc(=S)c2ncn(C3OC(CO)C(O)C3O)c2[nH]1 (stereo not drawn)	29.1	17.0	0.3	53.3*	88.6*
S=c1nc(-c2ccccc2)n(-c2ccccc2)[nH]1	-1.7	/	/	0.6	-9.4
Oc1c(C=Nc2ccccc2Cl)[nH]c2ccccc12	42.5*	3.2	-0.7	5.2	-2.6
CCc1nc2c(OCC(=O)c3ccc(F)cc3)cccn2c1N(C)C(=O)C(C)C	0.4	/	/	/	/
CC(C)CN1CCNC(=O)C1CC(=O)NCCCN1CCCc2ccccc21 (stereo not drawn)	11.4	7.4	0.1	51.8*	16.1
Clc1ccc(-c2nc3ncccn3c2Nc2ccc3c(c2)OCCO3)cc1	4.6	-5.2	1.8	-5.6	-10.8
CN(C)c1nc2n(c(=O)n1)CCS2	3.9	-3.8	1.4	-8.1	-2.6
Cc1nc2ccccc2n1CC(=O)NC1CCCC1	8.0	1.0	1.5	1.9	-3.7
O=[N+]([O-])c1ccc(N/N=C/c2cccc(O)c2O)c(S(=O)(=O)N2CCOCC2)c1	-9.3	2.7	0.0	-5.4	7.8
O=C(O)CSC1CC(=O)N(c2ccc(Cl)c(Cl)c2)C1=O (stereo not drawn)	41.0*	4.6	1.1	6.0	-7.7
COC(=O)c1cc(C(=O)Nc2ccc(S(=O)(=O)NC(C)(C)C)cc2)cc([N+](=O)[O-])c1	5.5	0.3	1.0	-4.1	-11.4
Cc1ccsc1C=Nc1ccc(O)cc1	21.6	10.6	1.4	28.2	51.1*
CCc1ccc(-c2nc(CSCC(=O)N3CCN(c4ccccn4)CC3)c(C)o2)cc1	38.8*	2.1	-1.1	-1.6	-10.1
Nc1ccc2oc3ccc(N)cc3c(=O)c2c1	16.3	/	0.1	60.2*	79.0*
O=C1C(=Cc2ccc(Br)o2)C(=O)c2ccccc21	23.0	38.1*[fluorescence artefact?]	0.5	6.4*	89.4*
CCCCCc1ccc(OCCC[n+]2ccccc2)c(CCCCC)c1	-4.8	2.1	-1.6	18.3	-5.2
O=C(CSc1ncnc2ccccc12)NCc1ccc2c(c1)OCO2	-9.7	-0.4	-1.2	54.7	+
CN1CCN(NC(=O)c2cc([N+](=O)[O-])cc([N+](=O)[O-])c2)CC1	-4.3	4.7	1.2	-8.6	0.1
CCCc1cc(=O)oc2c(CN3CCCC3)c(O)ccc12	1.9	/	-0.1	33.3	31.0
CN1/C(=C/c2cccc[n+]2C)Sc2ccccc21	-140.4	/	/	66.3*	-1.7
O=C(CC(NC(=O)OCc1ccccc1)C(=O)OCc1ccccc1)OCc1ccccc1 (stereo not drawn)	-16.9	/	/	/	/
Nc1cc(C(=O)O)ccc1Nc1ccc(F)c(F)c1	2.9	1.1	0.1	34.6*	64.6*
CCn1c(O)c(/C=C/C=C/C=Nc2ccccc2)sc1=S	-19.6	-5.1	2.3	7.8	9.9

High-throughput results from PubChem.
